Sm TGR inh – S. mansoni TGR enzyme inhibition | purified TGR, DTNB reduction, TNB absorbance 405 nm | 360,000 compounds, 3% hits | Potency, µM (doses to about 114 µM), for the others: top-dose activity change, negative = inhibition, usual class: inhibitors | AID 485364; also: % is scaled to controls: 0 for no effect and ±100 for the full control effect; nearly all actives have a fitted effect of over 60% in size
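Kinetic colorimetric format: TGR-catalysed, NADPH-driven DTNB reduction monitored via TNB absorbance. Enzyme dispensed at 20 nM; compound exposure 15 min at room temperature before reaction start.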
Pf growth 48h – P. falciparum growth inhibition at 48 hours (one generation). 310,000 compounds, 5.9% hits. P. falciparum luciferase growth in erythrocytes, 48 h. Potency, µM (series often up to 28.7 µM), for inactives: at the top dose activity change, negative = inhibition, usual class: inhibitors; also: % is scaled to controls: 0 for no effect and ±100 for the full control effect
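Growth was read as firefly luciferase luminescence after a 48 h, 37 C, 5% CO2 exposure of compounds to reporter-bearing P. falciparum cultures (0.1% parasitemia, 2% hematocrit final) in Albumax-supplemented RPMI 1640.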
Pf growth 96h – inhibits malaria parasite growth, 96 h. P. falciparum luciferase reporter growth, 96 h. Potency, µM (doses to about 28.7 µM), inactives show top-dose activity change, negative = inhibition, most hits filed as inhibitors. 320,000 compounds, 6.9% hits. AID 504834; also: % is scaled to controls: 0 for no effect and ±100 for the full control effect
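Two parasite generations (96 h, 37 C, 5% CO2) of compound exposure in infected erythrocytes (0.05% parasitemia, 2% hematocrit). Luciferase-reporter P. falciparum; decreased luminescence indicates inhibited growth, aimed at apicoplast-acting delayed death.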
SARS PLpro yeast – SARS-CoV PLP inhibition in yeast. Potency, µM (series often up to 32.9 µM), for inactives: at the top dose activity, positive = growth rescue, actives largely listed as activators. 330,000 compounds, 0.19% hits. AID 485353. S. cerevisiae expressing SARS-CoV PLpro, growth rescue; calls by dose curve; also: 0% is about no effect; nearly all actives have a fitted effect of over 55% in size
Numbers without * were called inactive; ? = inconclusive; . = not tested or not shown; [ ] = remark or other dose. A selection: hits, their analogues and other compounds. The true share with any hit is near 12%. Unless noted, calls follow the shape of the dose curve; as a rule, active = well fitted curve in the direction sought with a large enough effect; inconclusive = small, poorly fitted or top-dose-only effect, or another doubt; inactive = no such curve, though single readings can be large; an effect the other way counts as inactive or inconclusive. Potency is read from the fitted curve at half-maximal effect.

SMILES	Sm TGR inh	Pf growth 48h	Pf growth 96h	SARS PLpro yeast
O=C(CCN1C(=O)/C(=C\c2cccs2)SC1=S)Nc1ccc(C(=O)O)cc1	-50%	-2%	?	16%
O=C(Nc1cc(Cl)cc(Cl)c1)c1ccc(F)c(S(=O)(=O)NC2CCCCC2)c1	8%	.	.	.
COc1ccc(CNC(=O)c2ccc(S(=O)(=O)NCc3ccco3)cc2)cc1	?	-4%	-6%	0%
Cc1cccc(Cc2nnc(CCC(=O)N(C)CCc3ccccc3)o2)c1	6%	-28%	12µM*	-2%
CCCCNc1sc(S(=O)(=O)CCC)nc1S(=O)(=O)c1ccc(C)cc1	-1%	.	.	.
Cc1ccc(-n2ncc3c2CC(C)(C)CC3NC(=O)CCc2ccc(=O)[nH]n2)cc1 (centres undefined)	2%	5%	13µM*	4%
COc1cccc(NC(=O)COc2ccccc2)c1	9%	75%	-8%	-4%
COc1cccc(C(=O)O/N=C(\N)CS(=O)(=O)c2ccccc2)c1	0%	112%	28%	7%
COc1ccccc1CNC(=O)c1ccc(Cl)c(NC2=NC3CS(=O)(=O)CC3S2)c1 (centres undefined)	11%	0%	-20%	-5%
CC1=CC(=O)C=C(C)C1=NOc1ccccc1[N+](=O)[O-]	28µM*	-5%	?	-15%
COCCN=C1NN=C(c2ccc(NC(C)=O)cc2)CS1	0%	?	?	14%
Cc1ccc(/C=C/S(=O)(=O)NCC(=O)OCC(=O)Nc2c(F)cccc2F)cc1	28µM*	?	-28%	2%
COc1ccc(NC(=S)NNc2ccc([N+](=O)[O-])cc2S(=O)(=O)Nc2ccc(C)cc2C)cc1	2%	-6%	?	12%
CN(CCc1ccccn1)C1CC(=O)N(c2ccc(Cl)cc2)C1=O (centres undefined)	10µM*	.	?	-46%
CN(CC1CCCO1)S(=O)(=O)c1ccc(C(=O)Nc2nc(-c3ccccn3)cs2)cc1 (centres undefined)	6%	12µM*	3.3µM*	2%
Cc1ccc(C2=[N+]([O-])C3(CCCCC3=O)N(O)C2(C)C)cc1 (centres undefined)	?	-13%	.	2%
CN(C(=O)Nc1ccc(Cl)cc1Cl)[C@H]1c2cc(Br)ccc2OC[C@H]1CO	4%	8.3µM*	?	-25%
OCCN(Cc1ccccc1)Cc1nc(CC2CC2)no1	11%	4%	1.7µM*	-1%
CCOC(=O)c1c(C)n(COCCO)c2ccc(O)cc12	0%	-5%	.	-6%
CCCn1c(N)c(C(=O)CSc2nc3ccccc3n2CCC#N)c(=O)n(C)c1=O	2%	-12%	?	3%
O=C(c1ccc(-c2cccc(C(F)(F)F)c2)o1)N1CCCC(C(F)(F)F)C1 (centres undefined)	-17%	-10%	?	2%
Cc1ccc(Cl)cc1NC(=O)Cn1c(=O)n(Cc2ccccc2)c(=O)c2oc3ccccc3c21	1%	.	.	.
CN(c1ccccc1)S(=O)(=O)c1ccc(Cl)c(C(=O)Nc2nc3ccccc3[nH]2)c1	5%	?	6.6µM*	9%
COCCn1c(SCC(=O)N2CCC(C)CC2)nc2c([nH]c3ccccc32)c1=O	0%	?	?	-5%
O=C(Nc1ccc2c(c1)N(Cc1ccccc1)C(=O)c1ccccc1S2)NC1CC1	21%	6.6µM*	12µM*	-15%
SMILES	Sm TGR inh	Pf growth 48h	Pf growth 96h	SARS PLpro yeast
CCC(C)NC(=O)c1c(C)oc2nc(C)nc(N3CCOCC3)c12 (centres undefined)	10%	.	.	.
COc1ccccc1N1CCN(CCCNC(=O)c2nnc(Cc3c(F)cccc3Cl)o2)CC1	1%	.	.	.
COc1cccc(NC(=O)c2ccc(-n3cnnn3)cc2)c1	3%	18%	4.1µM*	-2%
CC1=C(C(=O)OCc2ccccc2)N2C(=O)[C@@H](NC(=O)COc3ccccc3)[C@H]2SC1	-29%	21%	-9%	3%
NS(=O)(=O)c1ccc(CNC(=O)c2cccnc2Cl)cc1	0%	28%	29%	1%
COc1ccc(NC(=O)Nc2cccs2)cn1	13µM*	12%	22%	1%
CC1=NN(c2ccccc2)C(=O)/C1=C\c1cn(C)c2ccccc12	-6%	?	?	-1%
O=C(CN(Cc1ccco1)C(=O)c1cc(=O)[nH]c2ccccc12)Nc1ccccc1Br	-6%	?	9.3µM*	6%
CCc1nnc2c(N3CCN(c4cc(Cl)ccc4C)CC3)nc3ccccc3n12	0%	.	.	.
O=C(c1cc2cc(Cl)ccc2[nH]1)N1CCN(c2ccccc2F)CC1	-18%	-5%	-12%	-1%
Cc1ccc2oc(=O)cc(CN3CCN(C/C=C/c4ccccc4)CC3)c2c1	-28%	?	8.3µM*	0%
Cc1ccc(NC(=O)c2ccc(NS(=O)(=O)/C=C/c3ccccc3)cc2)nc1	5%	?	-1%	-1%
CCN(CC(=O)NC1CCS(=O)(=O)C1)S(=O)(=O)c1ccc(Br)cc1 (centres undefined)	.	.	.	1%
CCOC(=O)CSc1nnc(NCC(=O)OC)c(=O)[nH]1	16µM*	-1%	.	5%
O=C(NCc1ccccc1F)C1CCCN1C(=O)Nc1ccc(Cl)cc1 (centres undefined)	5%	1%[0.00184 µM]	0%	0%
CC(=O)OCC1=C(C(=O)O)N2C(=O)[C@@H](NC(=O)Cc3cccs3)[C@H]2SC1	?	-13%	-9%	4%
CCN1C/C(=C/c2ccc(N3CCOCC3)cc2)C(=O)/C(=C/c2ccc(N3CCOCC3)cc2)C1	-20%	7.4µM*	4.1µM*	4%
Cc1ccc(-c2nc3ncccn3c2Nc2ccc3c(c2)OCCO3)o1	50µM*	5%	?	0%
C=CCn1c(=O)[nH]c2cc(C(=O)N3CCN(c4cccc(Cl)c4)CC3)ccc2c1=O	10%	?	33%	-10%
COc1cccc(CNC23CC4CC(CC(C4)C2)C3)c1OCc1ccccc1	5%	10µM*	-15%	-1%
COc1ccc(-n2c(C)nc(=O)c(-c3ccccc3)c2C)cc1	0%	-19%	9.3µM*	-14%
Cc1ccnc(NC(=O)Nc2ccc3c(c2)N(C)C(=O)CS3)c1	-3%	100%	13µM*	17%

Compound activity: PubChem BioAssay, National Center for Advancing Translational Sciences (NCATS)
